Results as given in the supplement of paper PMC10338343.
± gives the standard deviation.

Columns and labels:
[1] = tested on: MILI (PIWIL2) piRISC loaded with L1MC piRNA (26 nt); assay: pre-steady-state target cleavage rate (min^-1); guide: L1MC piRNA 5'p-UAACUAAAUACUAUGCAAGCUGUAGG; higher = faster piRNA-guided slicing of the target;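 note: 1 nM active piRISC with 0.1 nM target library at 33 °C single turnover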
Method in brief: (§1)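 In this Cleave-'n-Seq assay, uncleaved targets were sequenced and normalised to depth and to weakly complementary targets. They came from a transcribed, DNA-blocked target RNA library […] mixed with 1 nM active affinity-purified piRISC carrying one synthetic guide, with or without 500 nM GTSF1 partner protein, in HEPES–potassium acetate buffer at 33 °C for 0–8 or 0–960 min. After three trials were pooled and k3 was capped at 0.0001 min^-1, the pre-steady-state cleavage rate was obtained from a burst-and-steady-state fit.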

[2] = tested on: EfPiwi piRISC loaded with L1MC piRNA (26 nt); assay: pre-steady-state target cleavage rate (min^-1); auxiliary factor: 500 nM Ephydatia muelleri Gtsf1; guide: L1MC piRNA 5'p-UAACUAAAUACUAUGCAAGCUGUAGG; MIWI and MILI are mouse PIWI proteins and EfPiwi is from a freshwater sponge; tags in brackets are library labels; higher = faster piRNA-guided slicing of the target
Method in brief: as §1

[3] = auxiliary factor: 500 nM mouse GTSF1
[4] = auxiliary factor: none (no GTSF1)

Sequence | pre-steady-state target cleavage rate [1, 3] | pre-steady-state target cleavage rate [1, 4] | pre-steady-state target cleavage rate [2]
UCCUGCUACAGCUUGCAUAGUAUUUAGUCUA | 0.116 ± 0.02 | 0.00343 ± 0.0029 | 0.00636 ± 0.0024
UCCUGGAACUGCUUGCAUAGUUUUUAGUUA | 0.0358 ± 0.0071 | 0.00455 ± 0.0018 | 0.00498 ± 0.0026
UCCUCCUACAGCUUGCAUAGUCAUUUAGUUA | 0.0182 ± 0.0076 | 0.00422 ± 0.0022 | 0.00268 ± 0.0025
UCCUGGAUCAGCUUGAAUAGUAUUUAGUUA | 0.247 ± 0.017 | 0.00991 ± 0.0026 | 0.0605 ± 0.015
UCCUGGAUGAGCUUGCAUAGUAUUUAGUUG [g2:g21:cont:t1G] | 0.186 ± 0.019 | 0.00606 ± 0.0029 | 0.0161 ± 0.0043
UCCUGCUAGUGCUUGCAUAGUAUUUAGUUA | 0.0937 ± 0.017 | 0.00303 ± 0.0022 | 0.00363 ± 0.0014
UCCUCCUACAGCUAGGAUAGUAUUUAGUUA | 0.276 ± 0.015 | 0.00685 ± 0.0019 | 0.0581 ± 0.014
UCCUCGUUCAGCUUGCAUAGUAUUUAGUUA | 0.262 ± 0.015 | 0.00616 ± 0.0018 | 0.104 ± 0.021
UCCUGGAACAGCUUGCAUAGAAUUUAGUUA | 0.0554 ± 0.01 | 0.00299 ± 0.0027 | 0.0051 ± 0.0017
UCCUGGAUGUCGUUGCAUAGUAUUUAGUUA [g2:g18:cont:t1A] | 0.164 ± 0.013 | 0.0106 ± 0.0029 | 0.00621 ± 0.0026
UCCUCCUACAGCUAUGCAUAGUAUUUAGUUA | 0.267 ± 0.02 | 0.00637 ± 0.0022 | 0.0164 ± 0.0055
UCCUGGAUCAGCCUGCAUAGUAUUUAGUUA | 0.244 ± 0.026 | 0.0068 ± 0.0031 | 0.0209 ± 0.006
UCCUGGAUGUGGUAGCAUAGUAUUUAGUUA | 0.0258 ± 0.011 | 0.00767 ± 0.0031 | 0.00356 ± 0.0033
UCCUCCUACAGCUUGCAUAGAUUUUAGUUA | 0.0522 ± 0.012 | 0.00358 ± 0.002 | 0.0032 ± 0.002
UCCUGCUUCAGCUAGCAUAGUAUUUAGUUA | 0.322 ± 0.02 | 0.00715 ± 0.0018 | 0.0566 ± 0.015
UCCUGCAACAGCUUGCAUACUAUUUAGUUA | 0.083 ± 0.011 | 0.00386 ± 0.002 | 0.0112 ± 0.0029
